Several values for one entry are separate records, joined by “and”; a condition that tells them apart may be missing. Identical values can stand only once. Activity calls are given as the source filed them.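 How the source made its calls, unless noted: active means compounds whose cell count with miR-34 switched on is under 0.7 times the count with it off; inactive means the rest.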

The inhibition is the change of the read-out against control, counted positive when it falls. A word on the remaining activity: it is the signal under treatment as a percentage of the control signal.

Experiment [1] concerns Hepatitis C virus NS3 helicase. Briefly: blockers of NS3h binding to ssDNA – biochemical, fluorescence polarization, LOPAC1280 library, primary screen (AID 687035; in the data active means inhibition above about 37%). Conditions: Purified HCV NS3 helicase, Cy5-dT15 ssDNA binding fluorescence polarization; stronger effect = higher value; concentration not given here.
A short description of experiment [2]: compounds altering Cy5-DNA-NS3h complex signal – biochemical, LOPAC1280, artefact control for HCV NS3 helicase inhibitor project (AID 687037; call rule not given here). The conditions noted are these: Cy5-DNA-NS3h complex fluorescence interference counterscreen. (In general: The purpose of a counterscreen is to sort out artefacts and off-target activity.)
A short description of experiment [3]: Wnt pathway potentiators raising nuclear beta-catenin – imaging, WNT3A-conditioned medium, mouse C2C12, NPC library, primary screen (AID 1117326; in the data active means nuclear beta-catenin stimulation mostly above about 4.2%, no sharp cut-off; inactive means mostly below about 10%). Conditions: stronger effect = higher value.
The nature of experiment [4]: stimulators of insulin release from INS-1E, primary screen, cell-based, 5 mM glucose, NPC library (AID 1117329;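 active means compound raises insulin release from rat beta cells at 5 mM glucose, no numeric limit stated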). The conditions noted are these: rat INS-1E insulin secretion, at 10 µM, stronger effect = higher value.
Experiment [5] is described as follows: growth inhibition of GSK3B-pretreated HCT116 cells – cell-based, CellTiter-Glo, 0.2 to 20 µM (AID 1117336;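 active means compounds lowering colon cancer cell viability after pretreatment blocking the GSK3B kinase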). Conditions: HCT116 viability after GSK3B inhibitor, at 20 µM, stronger effect = higher value. Background: ATP-based viability assays read luminescence as a measure of living cells.
A short description of experiment [6]: inhibition of endothelial tube formation, primary screen, imaging, VEGF stimulated, CD31 staining, tube area, NPC library (AID 1117340;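 active means compound that reduces growth-factor-driven endothelial tube area in a mixed cell culture, no cutoff stated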). Conditions: VEGF-stimulated ADSC/ECFC co-culture, at 10 µM, stronger effect = higher value.
A short description of experiment [7]: GLP1 release stimulators, primary, NCI-H716, NPC library (AID 1117341;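 active means compound raises GLP1 secretion from the human gut endocrine cells, with no numeric limit stated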). Conditions: NCI-H716 cells, at 10 µM, stronger effect = higher value.
A short description of experiment [8]: HCT116 colon cancer cell growth inhibition, primary screen, CellTiter-Glo luminescence, NPC library (AID 1117342;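 active means compounds that lower survival of HCT116 colon cancer cells in the luminescence readout, no numeric limit stated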). Conditions: at 20 µM (top of the series).
A short description of experiment [9]: reduced SW480 viability measured with CellTiter-Glo, NPC library, primary (AID 1117343;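 active means compounds that lower viability of the colon cancer cells in the luminescence readout, with no numeric limit stated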). Conditions: CellTiter-Glo luminescence; at 20 µM (top of the series).
A short description of experiment [10]: NPC library primary testing for decreased DLD-1 cell viability via CellTiter-Glo (AID 1117346;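 active means compounds that lower survival of DLD-1 colon cancer cells in the luminescence readout, no cutoff given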). Conditions: DLD-1 viability, CellTiter-Glo luminescence; at 20 µM (top of the series).
Experiment [11] has as its system Aerobactin synthetase IucA (Klebsiella pneumoniae, hypervirulent). Kind of experiment: biochemical IucA inhibition screen of LOPAC library by absorbance (AID 1346212; call rule not given here;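 further: 100% = no compound wells and 0% = no enzyme wells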). Conditions: IucA enzyme assay, absorbance (OD) readout; stronger effect = lower value;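 tested at 8 µM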.
Experiment [12] can be described thus: viability loss with induced miR-34 in A549 – imaging, A549 dox-inducible miR-34, nuclei and caspase counts, primary screen (AID 1347080). Conditions: A549 miR-34 inducible, Hoechst nuclei count, 48 h.
A short description of experiment [13]: galactose survival enhancers in mitochondrial complex I cybrids – cell-based, galactose medium, ATP luminescence, primary screen (AID 1645843;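 active means z-score of at least 1.8 in each of two replicates, scored against plate mean and spread of sample wells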;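 further: positive z means more ATP and so rescue of galactose-driven cybrid death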). Conditions: complex I mutant cybrid cells, 72 h, stronger effect = higher value.
The nature of experiment [14]: compounds altering viability of human ES cells (AID 493140; call rule not given here;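 further: cells exposed to compounds for four days before counting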). Conditions: human embryonic stem cell survival screen; stronger effect = higher value.
Experiment [15] can be described thus: EMT-state selective cytotoxicity in co-culture – imaging, PC-3E GFP, TEM4-18 mCherry, primary screen (AID 1345086;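 active means compounds killing one labelled cell type while sparing the other, by normalised counts and ratio limits, not self-fluorescent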;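 on all read-outs here: cells exposed to compound for 72 h before imaging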;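 on red/green cell ratio (normalised): normalised mesenchymal count divided by normalised epithelial count so high means epithelial killing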). The conditions noted are these: PC-3E GFP / TEM4-18 mCherry co-culture, imaging cell counts, at 1 µM; for red/green cell ratio (normalised): actives lie on both sides.
Experiment [16] addresses NAD(+) hydrolase SARM1 (Homo sapiens) (UniProt Q6SZW1). Briefly: blocking NAD cleavage by SARM1 SAM-TIR – cell lysate, NAD-Glo luminescence (AID 1508614;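 active means compound whose remaining NAD level is above about 45 nM, limit read from the data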). The conditions noted are these: SAM-TIR HEK293T lysate NADase, at 1 µM, stronger effect = higher value.
[17] abbreviates: measured here: relative caspase fold change +Dox/-Dox.
[18] abbreviates: measured here: total cells with miR-34 induction, stronger effect = lower value.
Setting [19] is: measured here: total cells without miR-34 induction.
Setting [20] is: measured here: epithelial PC-3E GFP cell survival.
[21] abbreviates: measured here: mesenchymal TEM4-18 mCherry cell survival.

Sequence of NAD(+) hydrolase SARM1 (Homo sapiens) (Q6SZW1 whole entry, looked up): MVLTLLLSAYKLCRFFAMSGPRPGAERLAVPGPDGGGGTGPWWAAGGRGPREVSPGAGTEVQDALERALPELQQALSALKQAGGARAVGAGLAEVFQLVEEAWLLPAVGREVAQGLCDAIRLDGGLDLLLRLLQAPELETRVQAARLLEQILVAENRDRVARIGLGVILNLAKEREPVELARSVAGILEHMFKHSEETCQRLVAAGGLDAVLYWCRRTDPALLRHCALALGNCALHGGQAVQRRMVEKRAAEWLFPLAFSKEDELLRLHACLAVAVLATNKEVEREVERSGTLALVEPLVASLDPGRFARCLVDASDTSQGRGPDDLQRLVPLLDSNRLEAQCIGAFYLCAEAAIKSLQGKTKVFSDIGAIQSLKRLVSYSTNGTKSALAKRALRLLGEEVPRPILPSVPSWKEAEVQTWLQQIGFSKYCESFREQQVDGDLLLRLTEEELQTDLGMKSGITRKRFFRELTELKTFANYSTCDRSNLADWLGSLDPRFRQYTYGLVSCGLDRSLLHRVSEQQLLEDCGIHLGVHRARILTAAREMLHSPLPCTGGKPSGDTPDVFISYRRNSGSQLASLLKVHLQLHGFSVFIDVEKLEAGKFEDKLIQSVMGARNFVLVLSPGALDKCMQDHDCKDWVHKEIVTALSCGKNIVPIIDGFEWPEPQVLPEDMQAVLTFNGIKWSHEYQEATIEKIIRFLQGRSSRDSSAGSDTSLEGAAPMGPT

As to `Cc1ccc(S(=O)(=O)N[C@@H](CCCCN)C(=O)CCl)cc1`, the inhibition in experiment [1] is -3% (inactive). In experiment [2], the fluorescence ratio (interference) was 1 (inactive). The nuclear beta-catenin stimulation in experiment [3] (at 10 µM) was 2.3% (inactive); in experiment [3] (stimulation, at 2 µM), 0%. In addition, in experiment [4], the insulin secretion stimulation was 0.9% (inactive). For the same compound, the viability decrease in [5] is -9.5% (inactive). Further, in experiment [6], the tube area decrease was 13% (inactive). Further, the GLP1 secretion stimulation in [7] was -1.9% (inactive). For the same compound, in experiment [8], the inhibition of viability was -8.6% (inactive). Also, the figures for the viability decrease (inhibition) in experiment [9] and in [10] were 12.5% (inactive) and -7% (inactive), respectively. Further, in experiment [11], the remaining activity was 114% (inactive). Besides, the fold change in experiment [12] (stronger effect = lower value) is 0.989 (inactive) and 0.965 (inactive); in experiment [12] (setting [17]) it was 1.42 and 1.58. In addition, the cell count in experiment [12] (setting [18]) was 9040 and 5750; in [12] (setting [19]), 9130 and 5960. The z-score in experiment [13] is -0.59 (inactive).
On to `CCCCC/C=C\C/C=C\C/C=C\C/C=C\CCCC(=O)NCC(=O)O`, for which the survival in experiment [14] is 96.8 (inactive). In [1], the inhibition is -1% (inactive). Besides, the fluorescence ratio (interference) in experiment [2] was 1 (inactive). Besides, the nuclear beta-catenin stimulation was 0.8% (inactive) in experiment [3] (at 10 µM) and 0.6% in experiment [3] (stimulation, at 2 µM). The insulin secretion stimulation in experiment [4] is 2.2% (inactive). The viability decrease in [5] is 104% (active). Moreover, the tube area decrease in [6] was -12.4% (inactive). In experiment [7], the GLP1 secretion stimulation is 5% (inactive). The inhibition of viability in experiment [8] was 103% (active). For the same compound, the viability decrease (inhibition) is 145% (active) in experiment [9] and 105% (active) in [10]. Further, in [11], the remaining activity was 101% (inactive). Besides, the fold change in experiment [12] (stronger effect = lower value) is 0.935 (inactive) and 1.01 (inactive); in [12] (setting [17]) it was 1.02. In addition, the cell count in [12] (setting [18]) is 5930 and 5790; in [12] (setting [19]), 6340 and 5700.
`FC(F)(F)c1cccc(C2=CCN(CCc3ccc4ccccc4c3)CC2)c1`: the nuclear beta-catenin stimulation in [3] (at 10 µM) is -0.7% (inactive); in experiment [3] (stimulation, at 2 µM), -1.5%. In addition, in [4], the insulin secretion stimulation is 0.45% (inactive). The viability decrease in [5] is 40.2% (inactive). Also, the tube area decrease in experiment [6] is -6.6% (inactive). For the same compound, in [7], the GLP1 secretion stimulation was 3.7% (inactive). In addition, in experiment [8], the inhibition of viability was 42.1% (inactive). The values for the viability decrease (inhibition) in [9] and in [10] were 53.5% (active) and 17.3% (inactive), respectively. Also, the fold change in experiment [12] (stronger effect = lower value, cell number ratio, induced over uninduced) is 0.954 (inactive); in experiment [12] (setting [17]), 1.47. For the same compound, the cell count in experiment [12] (setting [18]) turned out to be 8420; in experiment [12] (setting [19]), 8830. Also, in experiment [13], the z-score was -0.615 (inactive).
On to `CC(O)CN1CCN(CC(=O)[O-])CCN(CC(=O)[O-])CCN(CC(=O)[O-])CC1.[Gd+3]` (configuration not stated), for which the nuclear beta-catenin stimulation was -1.8% (inactive) in experiment [3] (at 10 µM) and -0.7% in experiment [3] (stimulation, at 2 µM). In experiment [4], the insulin secretion stimulation was 3.6% (inactive). Also, the viability decrease in [5] was 7.8% (inactive). Also, the tube area decrease in experiment [6] was 9.4% (inactive). The GLP1 secretion stimulation in [7] is -4.3% (inactive). Also, the inhibition of viability in experiment [8] was 0.7% (inactive). For the same compound, the viability decrease (inhibition) in [9] is -1.9% (inactive); in experiment [10], -6.4% (inactive). For the same compound, in experiment [15], the red/green cell ratio (normalised) was 0.9 (inactive). The normalised cell number worked out at 1.27 in [15] (setting [20]) and 1.14 in experiment [15] (setting [21]). In addition, the fold change was 0.973 (inactive) in [12] (stronger effect = lower value) and 0.913 in experiment [12] (setting [17]). Besides, the values for the cell count in [12] (setting [18]) and in experiment [12] (setting [19]) were 8990 and 9240, respectively. For the same compound, the remaining NAD in [16] was 10 nM (inactive).
On to `CCOC(=O)CC(SP(=S)(OC)OC)C(=O)OCC` (configuration not stated), for which the nuclear beta-catenin stimulation was 1% (inactive) in [3] (at 10 µM) and -0.1% in experiment [3] (stimulation, at 2 µM). In experiment [4], the insulin secretion stimulation is -1.5% (inactive). Moreover, in experiment [5], the viability decrease is -29.7% (inactive). In experiment [6], the tube area decrease was 18% (inactive). The GLP1 secretion stimulation in [7] is 0.7% (inactive). For the same compound, the inhibition of viability in experiment [8] was -0.33% (inactive). Moreover, the viability decrease (inhibition) was 27% (inactive) in [9] and -18% (inactive) in experiment [10]. Further, the red/green cell ratio (normalised) in experiment [15] was 1.05 (inactive). Further, the normalised cell number in [15] (setting [20]) was found to be 1.11; in [15] (setting [21]), 1.16. The fold change in [12] (stronger effect = lower value) is 0.857 (inactive); in experiment [12] (setting [17]), 0.964. The values for the cell count in experiment [12] (setting [18]) and in experiment [12] (setting [19]) were 7400 and 8640, respectively. For the same compound, in experiment [16], the remaining NAD was 10 nM (inactive).

The record behind these values is PubChem BioAssay.
